Measurements: PubChem BioAssay AID1851 (National Center for Advancing Translational Sciences (NCATS), 2009)
Among all 16,000 compounds or so, about 5,100 (32%) were called active. Another 25% or so got no clear call; they are omitted. Calls come from the whole dose curve; as a rule, active = well fitted curve in the direction sought with a large enough effect; inconclusive = small, poorly fitted or top-dose-only effect, or effect the other way; inactive = no such curve, though single readings can be large or run the other way. The list shows a part of the results.

biological target: Cytochrome P450 3A4 (Homo sapiens) (UniProt P08684); test: Cytochrome panel assay with activity outcomes; conditions: recombinant CYP, pro-luciferin dealkylation, luminescence, p450-cyp3a4; series mostly up to 57.1 µM; activity, negative = inhibition: at the top concentration
Sequence (P08684 whole entry, looked up): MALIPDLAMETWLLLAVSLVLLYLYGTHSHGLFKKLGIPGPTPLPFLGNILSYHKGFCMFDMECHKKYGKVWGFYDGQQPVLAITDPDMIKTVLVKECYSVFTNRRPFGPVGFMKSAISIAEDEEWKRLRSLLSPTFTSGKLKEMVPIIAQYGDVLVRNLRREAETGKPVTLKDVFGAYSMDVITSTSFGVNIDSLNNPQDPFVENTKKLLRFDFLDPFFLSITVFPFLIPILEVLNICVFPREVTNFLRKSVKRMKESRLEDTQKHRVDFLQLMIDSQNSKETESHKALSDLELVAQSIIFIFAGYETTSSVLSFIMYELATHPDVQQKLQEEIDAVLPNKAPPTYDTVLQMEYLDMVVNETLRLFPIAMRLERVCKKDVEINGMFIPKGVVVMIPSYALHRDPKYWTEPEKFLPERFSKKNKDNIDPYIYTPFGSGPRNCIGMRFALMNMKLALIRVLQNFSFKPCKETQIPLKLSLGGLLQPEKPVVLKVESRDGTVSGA
% is set by controls: 0 for no effect and ±100 for the full control effect.

activity, negative = inhibition, inactive:
Cc1nc(N=Nc2cc(S(=O)(=O)O)ccc2S(=O)(=O)O)c(COP(=O)(O)O)c(C=O)c1O -14.1%, O=C(O)/C=C\C(=O)N1Cc2cc3ccccc3nc2C1 -8.05% [at 11.4 µM], CSc1nc(C)cc(Nc2ccc(O)c(CN3CCOCC3)c2)n1 0.709% [at 11.4 µM], Nc1nc2n[nH]nc2c(=O)[nH]1 -18.8% [at 25.6 µM], COCCCNCC(=O)c1c(N)n(Cc2ccccc2)c(=O)n(C)c1=O -9.63% [at 2.29 µM], CON1C(=O)C(=O)N(OC)C(C)(C)C1C (configuration not stated) -4.17%, Cn1c(=O)c2c(nc(C(=N)SCC(=O)O)n2C)n(C)c1=O -27.7% [at 11.4 µM], COc1cc(CNCCc2ccccc2)ccc1OCC(=O)NC(C)(C)C 3.22%, O=C1Nc2cc(C(=O)N3CCOCC3)ccc2SC1N1CCOCC1 (configuration not stated) 17.3%, COc1cc(CNC(C)(C)CO)ccc1OCC(=O)Nc1ccc(Br)cc1 0.897% [at 2.29 µM], Cn1c[n+](C)cc1/C=N/O -10.6%, Oc1ccc(CNCc2ccccc2)c2cccnc12 -8.41% [at 11.4 µM], CCOC(=O)c1cnn(-c2cc(Oc3ccccc3)ncn2)c1N 19%, CCOC(=O)CCN1C(=O)[C@H]2[C@H]3[C@H](O)[C@H](O)C/C(=N/OC/C=C(\C)CCC=C(C)C)[C@H]3CC[C@@H]2C1=O -16.7% [at 11.4 µM], CCNC(=O)C1CC(=O)OC12CCCCC2 (configuration not stated) -5.12%, CS/C(N)=N/N=C/c1ccc([N+](=O)[O-])cc1 -16.9%, Nc1nc(-c2ccccc2)c(-c2ccccc2)c(-c2nc(N)nc(-c3ccccc3)c2-c2ccccc2)n1 4.04% [at 11.4 µM], O=C(O)CCCCCNC(=O)c1ccccc1Br -0.958%, CC(=O)N1CCC(=O)N(C(C)C)c2ccccc21 7.06%, O=C(O)CC[C@@H](C(=O)O)N1C(=O)c2ccccc2C1=O -3.86% [at 11.4 µM], CC(=O)N[C@@H]1CONC1=O -3.29% [at 11.4 µM], C=C1c2cccc(O)c2C(O)=C2C(=O)[C@@]3(O)C(O)=C(C(N)=O)C(=O)[C@@H](N(C)C)[C@@H]3[C@@H](O)[C@H]12 -10.9% [at 25.6 µM], COc1ccc(NC(=O)OC(C)C)cc1 -9.73% [at 2.29 µM], COc1ccccc1OCCCCCc1c(C)n[nH]c1C 14.8%, CC(C)OC(=O)C(CC(=O)O)N1CCOCC1 (configuration not stated) 0.0868%, Cn1c(=O)n2n(c1=O)[C@H]1[C@H](O)[C@H]3O[C@@H]3/C(=N/OC[C@@H](O)COCc3ccco3)[C@@H]1CC2 -23.8% [at 11.4 µM], O=c1c(-c2ccccc2)nc2cnc(N3CCOCC3)nc2n1Cc1cccs1 -5.52%, N[C@H](Cn1ccc(=O)n(Cc2ccccc2C(=O)O)c1=O)C(=O)O 3.96%, CCNc1ncc2nc(-c3ccc(F)cc3)c(=O)n(C)c2n1 7.57%, CC(=O)Nc1ccc(N2C(=O)CC(c3ccccc3)CC2=O)cc1 1.08% [at 2.29 µM], CCOc1ccc(/C(O)=C2\C(=O)C(=O)N(CCOCCO)C2c2ccccc2OC)cc1 (configuration not stated) -10.2%, NS(=O)(=O)c1ccc(NCc2nc3ccccc3[nH]2)cc1 -19.2% [at 11.4 µM], CCCC1C(=O)N(c2ccccc2)C1c1ccccc1 (configuration not stated) 1.96% [at 2.29 µM], Cc1cccc(N2CC(O)=C(c3nc4ccccc4n3C)C2=N)c1 -27.6%, Cc1cc(C(=O)OC2CCOC2=O)c2ccccc2n1 (configuration not stated) -7.34% [at 11.4 µM]

AC50, active:
CCOC(=O)c1oc2ccccc2c1NC(=O)c1ccc2c(c1)OCO2 2.24 µM, CCOC(=O)CSc1nnc(Cc2ccccc2)n1-c1cccc(Cl)c1 2 µM, Cc1cnn(CCC(=O)NNC(=S)Nc2cccc(Cl)c2)c1 12.6 µM, O=C(CSc1nc2ccccc2s1)N1c2ccccc2Sc2ccc(C(F)(F)F)cc21 6.31 µM, O=C(Nc1cnn(Cc2ccc(Cl)cc2Cl)c1)c1cc(-c2cccs2)on1 10 µM, O=S1(=O)[C@H]([C@H]2CC3c4ccccc4C2c2ccccc23)[C@@H](N2CCCCC2)[C@@H]1c1ccccc1 1 µM, COc1ccccc1CNc1nc(-c2ccccc2CN(C)C)nc2ccccc12 12.6 µM, N#Cc1ccc(CN2CCCC3(CCN(S(=O)(=O)c4ccccc4)CC3)C2)cc1 3.16 µM, O=C(c1cnccn1)N1CCC2(CCCN(C(c3ccccc3)c3ccccc3)C2)CC1 1.58 µM, COc1ccc(C2Nc3ccccc3C(=O)N2Cc2ccco2)cc1COc1ccc([N+](=O)[O-])cc1 (configuration not stated) 4.47 µM, CC(C)(C)NC(=O)CN(Cc1cccs1)C(=O)CCC(=O)Nc1nccs1 4.47 µM, O=C(c1cc(C(F)(F)F)cc(C(F)(F)F)c1)N1CCC[C@@]2(CCN(Cc3ccncc3)C2)C1 0.501 µM, CCn1c(-c2ccccc2Cl)nn(CC(=O)Nc2ccc(OC)cc2)c1=S 5.01 µM, O=C(CSc1nc2ccccc2s1)Nc1nccs1 10 µM, COc1ccc(CNc2ccnc(-c3cccnc3)n2)c(OC)c1 0.631 µM, COc1ccc(N(CC(=O)NCc2cccc(OC)c2)S(=O)(=O)c2c(C)noc2C)cc1 1.78 µM, CCOc1cccc(C2C(C(=O)c3ccc(C)o3)=C(O)C(=O)N2Cc2ccncc2)c1 (configuration not stated) 5.01 µM, CC(C)c1ccc(C(=O)CC2(O)C(=O)N(CN3CCOCC3)c3ccccc32)cc1 (configuration not stated) 8.91 µM, COc1ccc(-c2nnn(CC(=O)N(CC(=O)NCCC(C)C)Cc3cccs3)n2)cc1OC 12.6 µM, COC(=O)c1ccc(C(=O)OC)c(NC(=S)N2CCN(c3ccccc3)CC2)c1 7.94 µM, O=c1c(-c2ccc(F)cc2)nc2cnc(N3CCNCC3)nc2n1C1CC1 15.8 µM

AC50, inactive:
Cc1c(NC(=O)C(C)N2C(=O)c3ccccc3C2=O)c(=O)n(-c2ccccc2)n1C (configuration not stated)
